Data reported in PubChem BioAssay (NCATS).
Inconclusive results are not listed. The source made the active and inactive calls. The call rests on the fitted dose curve; in most records, active means well fitted inhibition curve with a large enough effect; inconclusive means small, poorly fitted or top-dose-only effect; inactive means flat fitted curve, though single readings scatter.

Molecular target: Phospholipid hydroperoxide glutathione peroxidase GPX4 (Homo sapiens) (UniProt P36969)
Experiment: Primary qHTS Assay for Inhibitors of Recombinant Selenoprotein Glutathione Peroxidase 4 (GPX4) (AID 1845192); further: nearly all actives have a fitted effect of over 65% in size
Settings: recombinant GPX4, GR-coupled NADPH fluorescence, 15 min; series mostly up to 50 µM; activity change, negative = inhibition: at the top concentration
Procedure, shortened: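 qHTS, GR-coupled: GPX4 200 nM + cpd 30 min RT → GSH 1 mM, NADPH 0.5 mM, GR 100 nM → CHP 0.5 mM start; fluor 340/450 at t0 and t15 min; no-enzyme wells as control.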
On the % scale 0 is the no-effect control and ±100 the full control effect.

Chain of Phospholipid hydroperoxide glutathione peroxidase GPX4 (Homo sapiens) (P36969 whole entry, looked up): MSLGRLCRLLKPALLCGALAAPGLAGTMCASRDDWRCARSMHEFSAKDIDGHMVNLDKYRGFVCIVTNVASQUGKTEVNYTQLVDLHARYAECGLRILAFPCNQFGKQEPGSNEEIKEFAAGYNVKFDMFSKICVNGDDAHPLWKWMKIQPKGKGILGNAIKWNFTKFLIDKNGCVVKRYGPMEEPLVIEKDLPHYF

Row | SMILES | activity change, negative = inhibition | Potency | outcome
1 | O=C1c2cccc(O)c2C(=O)c2c(O)cccc21 | 0.0582% (inactive) |  | 
2 | COC(=O)c1ccc(O)cc1 | -1.38% (inactive) |  | 
3 | CCN(CC)C(=O)c1cccc(C)c1 | -1.38% (inactive) |  | 
4 | OCCN1C[C@H](O)[C@@H](O)[C@H](O)[C@H]1CO |  | inactive | 
5 | CCCCCCCCCCC(CO)CCCCCCCC (centres undefined) | -15.9% (inactive) |  | 
6 | CC(=O)N(CC(O)CO)c1c(I)c(C(=O)NCC(O)CO)c(I)c(C(=O)NCC(O)CO)c1I (centres undefined) | -10.4% (inactive) |  | 
7 | NC(=O)c1ccc([N+](=O)[O-])cc1Cl | 1.7% (inactive) |  | 
8 | C=CCOc1ccccc1OCC(O)CNC(C)C (centres undefined) | -17.9% (inactive) |  | 
9 | FC(F)(F)C(Cl)Br (centres undefined) | -7.15% (inactive) |  | 
10 | COc1ccc2cc(CCC(C)=O)ccc2c1 |  |  | inactive
11 | CCCCCCCC(=O)OCC(COC(=O)CCCCCCC)OC(=O)CCCCCCC |  |  | inactive
12 | NS(=O)(=O)c1cc2c(cc1C(F)(F)F)NCNS2(=O)=O | -11% (inactive) |  | 
13 | C[N+]1(C)CCCC(OC(=O)C(O)(c2ccccc2)c2ccccc2)C1 (centres undefined) |  |  | inactive
14 | NC(N)=NCCN1CCCCCCC1 |  |  | inactive [at 0.409 µM]
15 | CC(=O)N[C@@H](Cc1ccc(O)cc1)C(=O)O | -5.87% (inactive) |  | 
16 | CCN1CC(CCN2CCOCC2)C(c2ccccc2)(c2ccccc2)C1=O (centres undefined) | -14% (inactive) |  | 
17 | C/C=C/C(=O)N(CC)c1ccccc1C |  | inactive | 

Row | SMILES | activity change, negative = inhibition | Potency | outcome
18 | CCCCC1(COC(=O)CCC(=O)O)C(=O)N(c2ccccc2)N(c2ccccc2)C1=O |  |  | inactive
19 | COC(=O)N/N=C/c1c[n+]([O-])c2ccccc2[n+]1[O-] |  |  | inactive
20 | CC1(C)S[C@@H]2[C@H](N=CN3CCCCCC3)C(=O)N2[C@H]1C(=O)O | -8.94% (inactive) |  | 
21 | CC(C)NC[C@@H](O)COc1ccc(CC(N)=O)cc1 | -1.51% (inactive) |  | 
22 | O=C(O)/C=C/c1ccc(Cn2ccnc2)cc1 |  | inactive | 
23 | CCS(=O)(=O)CCn1c([N+](=O)[O-])cnc1C |  |  | inactive
24 | NC(=O)CC[C@@H](N)C(=O)O | -5.5% (inactive) |  | 
25 | Cn1cc(C(=O)[C@@H]2CCc3nc[nH]c3C2)c2ccccc21 |  |  | inactive
26 | COCC(=O)Nc1c(I)c(C(=O)NCC(O)CO)c(I)c(C(=O)N(C)CC(O)CO)c1I (centres undefined) | 0.694% (inactive) |  | 
27 | CC(=O)[C@@]1(O)CC[C@H]2[C@@H]3C[C@H](C)C4=CC(=O)C=C[C@]4(C)[C@@]3(F)[C@@H](O)C[C@@]21C |  |  | inactive
28 | CN/C(=C\[N+](=O)[O-])NCCSCc1csc(CN(C)C)n1 |  |  | inactive
29 | Cc1[nH]c(C)c(Cl)c(=O)c1Cl | 2.32% [at 27.8 µM] (inactive) |  | 
30 | Cc1cccc(Nc2ccccc2C(=O)O)c1C | -20.5% (inactive) |  | 
31 | CCCCCCCC(=O)OCC(O)CO (centres undefined) |  |  | inactive
32 | C/C(=C(\CCO)SS/C(CCO)=C(\C)N(C=O)Cc1cnc(C)nc1N)N(C=O)Cc1cnc(C)nc1N | -30.9% (inactive) |  | 
33 | Cc1cc(O)cc(C)c1Cl |  |  | inactive
34 | CCCNC(C)(C)COC(=O)c1ccccc1 | 3.59% (inactive) |  | 
